According to the supplement of paper PMC11219838:
Unmarked numbers belong to inactive results.

What follows are compounds tested on Ditylenchus dipsaci (assay: proportion of mobile D. dipsaci (mixed stage) relative to DMSO control (fraction of DMSO control); higher = more viable, less nematicidal, active = 0.86 or less; extreme values may be limits of the assay). Settings: 60 µM; 5 days; temperature: 20 °C.
Procedure, shortened: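 D. dipsaci were grown on pea plants in Gamborg B-5 agar and extracted through a filter funnel into water, and about 20 worms were added per 96-well well in distilled water. Compound was pinned to 60 µM final (0.6% v/v DMSO), and sealed plates were shaken at 200 rpm for 5 days at 20 °C. After 2 µL 1 M NaOH was added, mobile worms were scored microscopically. Mobility was expressed relative to DMSO controls and averaged over two biological replicates.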

SMILES	proportion of mobile D. dipsaci
CNC(=O)c1ccccc1-c1nc(-c2ccc(F)cc2)no1	1
COc1cccc(-c2noc(COc3ccc(C)cc3)n2)c1	1
c1coc(-c2nc(-c3cccs3)no2)c1	1
COc1cccc(-c2noc(COc3ccc(C(C)C)cc3)n2)c1	1
N#Cc1ccccc1NC(=O)CSc1nnc(-c2ccccc2)o1	1
Brc1ccc(-c2noc(-c3cccs3)n2)cc1	1
Brc1ccc(-c2nc(-c3ccc4c(c3)OCO4)no2)cc1	1
O=C(Nc1cccc(-c2noc(-c3cccnc3)n2)c1)c1cccs1	1
COc1cccc(-c2nnc(SCc3ccccc3C)o2)c1	1
COc1ccc(Cl)cc1NC(=O)CSc1nnc(-c2ccc(C)cc2)o1	1
Cc1ccccc1OCc1nc(-c2cccc(C(F)(F)F)c2)no1	1
Clc1ccccc1OCc1nc(-c2cccs2)no1	1
CCSc1nnc(-c2ccc(Cl)cc2)o1	0 (active)
COc1nc(-c2ccc(C)cc2)ccc1-c1noc(C)n1	1
CCOc1ccccc1-c1nnc(SCC(=O)Nc2nc(C)cs2)o1	1
O=C(CSc1nnc(-c2ccccc2Cl)o1)NCc1ccccc1	1
O=C(Nc1ccccc1-c1nc(-c2cccnc2)no1)c1cc2ccccc2o1	0.9
Cc1ccc(Cl)cc1NC(=O)CSc1nnc(-c2ccncc2)o1	1
O=C(CSc1nnc(-c2ccc(Br)cc2)o1)Nc1nccs1	1

SMILES	proportion of mobile D. dipsaci
c1ccc(-c2nc(C3CCCCC3)no2)cc1	1
Cc1ccc(-c2nnc(SCc3ccccc3Cl)o2)cc1	1
Fc1ccc(OCc2nc(-c3ccccc3)no2)cc1	1
Nc1nc(CSc2nnc(-c3ccccc3)o2)cs1	1
CN(C)C(=O)c1ccccc1-c1nc(-c2ccccc2Cl)no1	1
COc1ccccc1-c1nnc(SCC(=O)Nc2ccc(F)cc2)o1	1
Cc1cc(NC(=O)CSc2nnc(-c3ccc(Cl)cc3Cl)o2)no1	1
c1ccc(CSc2nnc(-c3cccnc3)o2)cc1	1
Cc1ccc(-c2noc(-c3ccccc3C(=O)N3CCC(C)CC3)n2)cc1	1
COc1ccc(-c2nnc(SCC(=O)Nc3ccc(Br)c(C)c3)o2)cc1	1
COc1nc(-c2ccccc2)ccc1-c1noc(-c2ccco2)n1	1
CC(C)C(=O)Nc1ccccc1-c1nc(-c2ccncc2)no1	1
O=C(Nc1ccc(-c2noc(-c3ccccn3)n2)cc1)c1cccc(Cl)c1	1
CCCCC(=O)Nc1ccccc1-c1nc(-c2ccncc2)no1	1
CCNC(=O)c1ccccc1-c1nc(-c2ccc(OC)cc2)no1	1
CCOc1ccccc1-c1nc(-c2ccc(Cl)cc2)no1	1
Cc1ccc(-c2nc(-c3ccc4c(c3)OCO4)no2)cc1	1
Brc1ccc(-c2noc(-c3cccs3)n2)o1	1
O=C(c1ccccc1-c1nc(-c2ccccc2Cl)no1)N1CCCCC1	1
